IL1B secr inh = blocks inflammasome-driven IL-1 beta release. 4.7% of 360,000 active. THP-1 LPS/ATP IL-1B secretion, AlphaLISA, 16 h; stronger effect = lower value. AID 743279. activity change, % at 57.5 µM; in the data active = activity change below about -50%; inconclusive = mostly about -30% to -49%
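Secreted IL-1B measured by AlphaLISA bead assay after 16 h compound exposure of THP-1 cells; compounds (final up to 57.5 uM) added 1 h before LPS (250 ng/mL) and ATP (1.25 mM) stimulation; lower signal means less secretion.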
ELG1 DNA repair = blocks ELG1-dependent DNA repair in HEK293T cells; Potency, µM (series often up to 46.1 µM), for inactives: at the top dose activity change, negative = inhibition, actives largely listed as inhibitors; HEK293T ELG1-luciferase reporter, luminescence, 16 h; DNA damage induced by 5-fluorouridine; 2.3% of 330,000 active; AID 504467; note: potency is the fitted concentration of half-maximal effect; nearly all actives have a fitted effect of over 55% in size
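Reporter activity after DNA damage by 5-fluorouridine is monitored. Compound-treated cells incubate 16 hr at 37 °C, then ONE-Glo is added for 30 min before luminescence reading.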
TDP1 cell noCPT = qHTS for Inhibitors of human tyrosyl-DNA phosphodiesterase 1 (TDP1): qHTS in cells in absence of CPT. DT40 Tdp1-/- hTDP1 cells, no CPT, ATP luminescence, 48 h. Potency, µM (series often up to 46.2 µM), inactives show top-dose activity change, negative = growth inhibition, hits mostly inhibitors. 15% of 420,000 active; note: potency is the fitted concentration of half-maximal effect; nearly all actives have a fitted effect of over 55% in size
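A cellular qHTS used chicken DT40 cells lacking endogenous Tdp1 but carrying stably transfected human TDP1. Compounds were applied without camptothecin, and cell growth kinetics were judged by ATP-dependent luminescence after ≥48 hr.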
TDP1 cell CPT = DT40-hTDP1 cell growth loss with CPT. 12% of 420,000 active. Potency, µM (doses to about 46.2 µM), inactives show at the top dose activity change, negative = growth inhibition, most hits filed as inhibitors. chicken DT40 Tdp1-/-;hTDP1 cells + 20 nM CPT, ATP luminescence, 48 h; note: potency is the fitted concentration of half-maximal effect; nearly all actives have a fitted effect of over 55% in size
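Chicken DT40 Tdp1-/- cells complemented with human TDP1, 400 cells/well, exposed to compounds plus 20 nM camptothecin for at least 48 h at 37 C; viability read as ATP content by CellTiter-Glo luminescence.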
HT1080NT lethal = kills 2HG-producing HT-1080-NT fibrosarcoma cells; HT-1080-NT fibrosarcoma viability, CellTiter-Glo ATP luminescence, 48 h; Potency, µM (highest dose often 46.1 µM), inactives show at the top dose activity, negative = less viability, usual class: cytotoxic; 1.6% of 360,000 active;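 note: NT is the 2HG producing partner of a matched IDH1 knockdown line; potency is the fitted concentration of half-maximal effect; 0% = DMSO-treated cells and -100% = media-only wells without cells; nearly all actives have a fitted effect of over 55% in size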
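Fibrosarcoma NT cells, 750 per well in 5% FBS RPMI, were exposed to compound for 48 hours. Viability: CellTiter-Glo luminescence.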
HT1080 IDH1KD tx = toxicity to HT-1080 IDH1 knockdown cells (counter line). AID 686971. HT-1080 IDH1 knockdown viability, ATP luminescence, 48 h. Potency, µM (titrated, usually from 46.1 µM), inactives show at the highest dose activity, negative = toxicity, actives largely listed as cytotoxic. 2% of 360,000 active;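 note: potency is the fitted concentration of half-maximal effect; 0% = DMSO wells and -100% = cell-free medium wells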
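Luminescent ATP read-out (CellTiter-Glo, 10 min at room temperature) after 48 h compound exposure at 37 °C gave viability of IDH1-knockdown HT-1080 cells. Activity was normalised to DMSO and cell-free wells, then fitted as concentration-response curves.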
Numbers without * were called inactive; ? = inconclusive; . = no result shown; [ ] = another dose, or the depositor's remark. The list is not random: actives were taken first. Their share in the collection is about 19%. Unless noted, calls come from the whole dose curve; as a rule, active = well fitted curve in the direction sought with a large enough effect; inconclusive = small, poorly fitted or top-dose-only effect, or another doubt; inactive = no such curve, though single readings can be large; an effect the other way counts as inactive or inconclusive. Unless noted, % is set by controls: 0 for no effect and ±100 for the full control effect.

SMILES	IL1B secr inh	ELG1 DNA repair	TDP1 cell noCPT	TDP1 cell CPT	HT1080NT lethal	HT1080 IDH1KD tx
CCOC(=O)C1(CCOc2ccccc2)CCN(Cc2ccc(OCCO)cc2)CC1	?	?	?	?	-22%	?
COc1nnc(-c2ccc(N3CCCCC3)c(N)c2)c2ccccc12	?	.	8.2µM*	7.3µM*	-6%	-27%
Cc1noc(C)c1COc1cccc(C(=O)OC(C)C(=O)Nc2ccc3c(c2)OCO3)c1 (stereo not drawn)	0	?	0.82µM*	1µM*	10µM*	5µM*
CCC(=O)N1CCc2cc(Br)cc(S(=O)(=O)CCC(=O)NCCc3ccccc3)c21	-13	-23%	?	-4%	?	?
O=[N+]([O-])c1ccc(OC(F)F)c(/C=N/n2cnnc2)c1	32	-12%	6.5µM*	5.8µM*	-23%	?
O=C1Nc2ccccc2C(=O)N2CCC[C@@H]12	.	.	-5%[9.04 µM]	-9%[9.04 µM]	.	.
COCCNC(=O)C1(C)CCN(C(=O)c2ccc3sccc3c2)C1 (stereo not drawn)	3	.	0%	0%	11%	9%
O=C(c1cccs1)N1CCCN(c2ncnc3scc(-c4ccccc4)c23)CC1	.	?	?	?	-29%	?
O=C(Nc1ccccn1)c1sc2cc([N+](=O)[O-])ccc2c1Cl	21	?	?	23µM*	18%	12%
Clc1cccc(Cc2c(C3CCCCC3)nc3c4ccccc4ccn23)c1	17	.	16µM*	?	-6%	-13%
C=C(C)COc1ccc(-c2[nH]ncc2Oc2ccccc2OCC)c(O)c1	-63*	-28%	-23%	?	?	26µM*
O=C(CNc1cc(S(=O)(=O)N2CCCC2)ccc1OCC(F)(F)F)Nc1cc(Cl)cc(Cl)c1	.	1%	.	.	.	.
Cc1ccc(S(=O)(=O)N2CCN(C(=O)C3CCN(c4ncnc5sc(C)c(C)c45)CC3)CC2)c(C)c1	26	.	3.7µM*	8.2µM*	0%	14%
O=C(Nc1ccc(Cl)cc1)c1cccc(S(=O)(=O)Nc2ccccn2)c1	0	-57%	-21%	-28%	-14%	0%
O=C(NCc1ccccc1)c1ccc(NC(=O)c2ccccc2F)cc1	-4	5%	6%	-5%	0%	-3%
CC(NC(=O)Cn1c(=O)[nH]c2ccsc2c1=O)C12CC3CC(CC(C3)C1)C2 (stereo not drawn)	-23	6%	-12%	0%	-1%	0%
Cc1ccc(NC(=O)CSc2nc3n[nH]c(C)c3c(=N)n2-c2cccc(C)c2)cc1	.	.	3.3µM*	5.8µM*	.	.
COc1cc(C(=O)N2CCCCC2c2cc(C(=O)Nc3ccccc3Cl)no2)cc(OC)c1C (stereo not drawn)	5	.	18µM*	?	?	-21%
COc1cc(NC(=O)Nn2cnnc2)cc(OC)c1OC	11	-10%	-14%	-2%	3%	11%
CC(C)[C@H](NC(=O)c1ccco1)C(=O)NC12CC3CC(CC(C3)C1)C2	0	-27%	-26%	?	-8%	-3%
Cc1sc2c(c1C)c(=O)n(CCc1ccccc1)c(=O)n2Cc1cccc(F)c1	.	.	5.8µM*	?	.	.
Oc1cccc(Nc2nc(-c3ccccc3Cl)nc3ccccc23)c1	?	?	13µM*	16µM*	?	?
Oc1c(CN2CCOCC2)ccc2ccccc12	6	4%	?	?	-8%	-14%
COc1ccc(C2=NN(C(=O)CN3CCCCC3)C(c3ccc(OC)cc3)C2)cc1 (stereo not drawn)	-12	0%	?	16µM*	-4%	0%
O=C(Nc1ccc(F)cc1)C(c1ccnc2ccccc12)N1CCN(c2cccc(C(F)(F)F)n2)CC1 (stereo not drawn)	2	.	21µM*	?	?	?
SMILES	IL1B secr inh	ELG1 DNA repair	TDP1 cell noCPT	TDP1 cell CPT	HT1080NT lethal	HT1080 IDH1KD tx
O=C(NCc1ccccc1)C(=O)NCC(c1cccnc1)N1CCN(c2ccccc2)CC1 (stereo not drawn)	.	.	13µM*	16µM*	.	.
BrC(=C\c1ccccc1)/C=N/n1cnnc1	-13	?	0.58µM*	0.29µM*	16µM*	21µM*
Cn1c(=O)n(Cc2ccccc2Cl)c2ccccc21	27	3%	18µM*	?	-4%	-12%
Cn1cnc(S(=O)(=O)N2CCC(C(=O)NCc3ccccc3)CC2)c1	.	.	-14%	23%	.	.
Cc1[nH]c2ccccc2c1CCN(Cc1cccnc1)C(=S)Nc1ccc(F)cc1	-21	?	16µM*	16µM*	-1%	-8%
O=S(=O)(Nc1ccc(-c2ccc(N3CCCCCC3)nn2)cc1)c1ccc(C(F)(F)F)cc1	.	.	?	12µM*	.	.
COc1ccc(Oc2c(OC)cc(NCc3ccc(CN)cc3)c3ncccc23)cc1	31	.	26µM*	?	-11%	-18%
COc1ccc(N2C(c3cc(OC)cc(OC)c3)=Cc3ccccc3C2CC(C)=O)cc1 (stereo not drawn)	32	.	16µM*	?	-24%	-28%
O=C1OCCN1C(=O)[C@H]1[C@H](c2ccccc2)C(c2ccccc2)=NN1c1ccccc1	-7	1%	-19%	?	-6%	-8%
Cn1c(=O)c2c(nc(NCCCO)n2CCc2ccccc2)n(C)c1=O	25	-8%	-30%	-13%	10%	-1%
Cc1ccc(-c2nnc(N3CCN(CCO)CC3)c3ccccc23)cc1	?	20%	?	-13%	-7%	0%
COc1cc([N+](=O)[O-])ccc1-c1ccc(/C=N\n2cnnc2)o1	-13	2%	1.8µM*	1.6µM*	6%	8%
c1csc(-c2csc3ncnc(NCCCN4CCOCC4)c23)c1	-6	?	13µM*	16µM*	?	?
O=C1/C(=C/c2ccc3c(c2)OCO3)Oc2cc(OCC(=O)N3CCC[C@H]3C(=O)O)ccc21	9	18%	-2%	21µM*	7%	5%
O=C(c1ccc(F)cc1)N1CCC(C(=O)N2CCN(S(=O)(=O)c3cccc(Cl)c3)CC2)CC1	-2	0%	?	-27%	0%	-4%
COc1ccc(/C=C(/C(=O)c2cccs2)N2C=CC=CC2=C(C#N)C#N)cc1	-95*	?	1.2µM*	1.2µM*	?	?
COc1cccc(C(=O)N(Cc2nc(-c3ccc(Cl)cc3)no2)C(C)C)c1OC	.	.	21µM*	18µM*	.	.
COc1ccc(-c2cc(C(=O)Nc3sc4c(c3C#N)CCCC4)no2)cc1OC	.	.	-8%	0%	.	.
